A short description of test [1]: A549 cell viability effects, profiling panel, calcein-AM fluorescence, 48 h, basal (AID 1162). Further: test concentration not given here. The conditions noted are these: higher = more signal.
Test [2] is described as follows: adipocyte viability effects, profiling panel, cell-based, 3T3-L1 adipocytes, calcein-AM fluorescence, 48 h, basal (AID 1163). Further: test concentration not given here. The conditions noted are these: 3T3-L1 adipocytes viability, higher = more signal.
A short description of test [3]: HepG2 cell viability effects, profiling panel, calcein-AM fluorescence, 48 h, basal (AID 1164). Further: test concentration not given here. The note with it: higher = more signal.
Test [4] can be described thus: MM1S cell viability effects, profiling panel, calcein-AM fluorescence, 48 h, basal (AID 1165).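 Further: viability of MM1S multiple myeloma cells under basal unstimulated conditions; test concentration not given here.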 The conditions noted are these: higher = more signal.
The nature of test [5]: basal RPMI8226 viability, no added stimulus, profiling panel, cell-based, calcein-AM fluorescence, 48 h, PK04 Diversity Set (AID 1166).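 Further: cells grown under basal conditions without added stimulus; test concentration not given here.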 The conditions noted are these: RPMI8226 myeloma viability, higher = more signal.
Test [6] in a line: basal HepG2 mitochondrial membrane potential changes, profiling panel, cell-based, JC-1 fluorescence, 24 h, 100 nL compound (AID 1167). Further: test concentration not given here. The note with it: higher = more signal.
Test [7] in a line: basal 3T3-L1 adipocyte mitochondrial potential changes, profiling panel, cell-based, JC-1 fluorescence, 3T3-L1 adipocytes, 24 h, 100 nL compound (AID 1168). Further: test concentration not given here. The conditions noted are these: JC-1 mitochondrial fluorescence, higher = more signal, called active from +8 up or from −8 down.
Test [8] is described as follows: basal RPMI8226 mitochondrial membrane potential changes, profiling panel, cell-based, JC-1 fluorescence, 24 h, 100 nL compound (AID 1169). Further: test concentration not given here. The note with it: RPMI8226 myeloma, JC-1 mitochondrial potential fluorescence, higher = more signal.
Test [9] in a line: basal MM1S mitochondrial membrane potential changes, profiling panel, cell-based, JC-1 fluorescence, 24 h, 100 nL compound (AID 1170). Further: test concentration not given here. The conditions noted are these: higher = more signal.
Test [10] is described as follows: A549 lung cancer cell viability effects, profiling panel, resazurin fluorescence, 24 h, PK04 Diversity Set (AID 1171). Further: test concentration not given here. The conditions noted are these: higher = more signal, called active from +8 up or from −8 down.
Test [11] is described as follows: HepG2 liver cancer cell viability effects, profiling panel, resazurin fluorescence, 24 h, PK04 Diversity Set (AID 1172). Further: test concentration not given here. The note with it: higher = more signal. On the technique in general: The colour change of resazurin is a common sign of viable cells or microbes.
Test [12] can be described thus: basal S. cerevisiae growth modulation, no modifier, primary screen, OD600, strain BY4716, 24 h, basal condition (AID 1173). The note with it: OD600, 24 h, higher = more signal, called active from +8 up or from −8 down.
A short description of test [13]: MM1S myeloma cell viability, profiling panel, resazurin fluorescence, basal, 24 h, PK04 Diversity Set (AID 1174).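 Further: MM1S multiple myeloma cell line; test concentration not given here.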 The conditions noted are these: higher = more signal, called active from +8 up or from −8 down.
Test [14] addresses Dihydroorotate dehydrogenase (quinone), mitochondrial (Plasmodium falciparum (isolate 3D7)) (UniProt Q08210). The test is described as follows: PfDHODH enzyme inhibitors, primary screen, biochemical, C-terminal His tag, absorbance 600 nm (AID 1175).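 Further: recombinant parasite enzyme with a five histidine tag at its C terminus; test concentration not given here.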 The conditions noted are these: DCIP absorbance 600 nm, higher = more signal, called active from +8 up or from −8 down.
A short description of test [15]: P. aeruginosa biofilm formation inhibitors, primary screen, strain PAO1, LB-PBS medium, absorbance 600 nm (AID 1176). Further: test concentration not given here. The conditions noted are these: P. aeruginosa PAO1 growth/biofilm, A600, 12 h; higher = more signal.
Test [16] is described as follows: S. cerevisiae RM11-1a growth modifiers, primary screen, strain RM11-1a, OD600, basal, 24 h (AID 1177).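 Further: cultures grown under basal conditions with no added stressor; test concentration not given here.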 The conditions noted are these: OD600, 24 h, higher = more signal, called active from +8 up or from −8 down.
The nature of test [17]: E. coli acrAB mutant growth effects, primary screen, E. coli filamentation inducers, strain DRC39, OD650, 24 h (AID 1178).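 Further: growth measured as culture turbidity by optical density at 650 nm; test concentration not given here.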 The note with it: higher = more signal, called active from +8 up or from −8 down.
Test [18] in a line: E. coli acrAB mutant growth effects, primary screen, E. coli filamentation inducers, strain DRC39, OD650, 48 h (AID 1179).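 Further: screen aims at cell division blockers that make cells filament.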 The conditions noted are these: E. coli DRC39 delta-acrAB growth, higher = more signal, called active from +8 up or from −8 down.
Test [19] can be described thus: RPMI8226 myeloma cell viability, profiling panel, resazurin fluorescence, basal, 24 h, PK04 Diversity Set (AID 1180).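 Further: RPMI8826 multiple myeloma cell line at 5000 cells per well; test concentration not given here.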 The conditions noted are these: higher = more signal.
Test [20] deals with E3 ubiquitin-protein ligase XIAP (Homo sapiens) (UniProt P98170). The test is described as follows: XIAP binders, primary screen, biophysical, small-molecule microarray, fluorescence 635 nm (AID 1181).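 Further: score merges 667 nm emission and signal to noise over triplicate slides.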 The note with it: small-molecule microarray binding, higher = more signal.
Sequence of E3 ubiquitin-protein ligase XIAP (Homo sapiens) (P98170 whole entry, looked up): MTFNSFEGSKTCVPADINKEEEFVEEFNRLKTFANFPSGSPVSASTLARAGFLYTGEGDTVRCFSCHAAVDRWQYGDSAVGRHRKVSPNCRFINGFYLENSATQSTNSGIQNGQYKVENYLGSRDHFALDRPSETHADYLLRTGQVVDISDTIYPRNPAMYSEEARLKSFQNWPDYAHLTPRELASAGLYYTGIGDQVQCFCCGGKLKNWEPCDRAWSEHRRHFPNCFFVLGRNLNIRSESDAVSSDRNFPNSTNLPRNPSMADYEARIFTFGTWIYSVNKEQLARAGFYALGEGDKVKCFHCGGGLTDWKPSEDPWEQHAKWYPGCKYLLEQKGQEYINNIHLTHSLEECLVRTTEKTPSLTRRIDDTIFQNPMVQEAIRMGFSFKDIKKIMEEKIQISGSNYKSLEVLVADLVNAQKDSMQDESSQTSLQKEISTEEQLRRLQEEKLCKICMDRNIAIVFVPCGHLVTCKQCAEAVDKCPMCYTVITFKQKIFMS

Activity calls are given as the source filed them. Unless noted, how the calls were made is not given here.

Sequence of Dihydroorotate dehydrogenase (quinone), mitochondrial (Plasmodium falciparum (isolate 3D7)) (Q08210 whole entry, looked up): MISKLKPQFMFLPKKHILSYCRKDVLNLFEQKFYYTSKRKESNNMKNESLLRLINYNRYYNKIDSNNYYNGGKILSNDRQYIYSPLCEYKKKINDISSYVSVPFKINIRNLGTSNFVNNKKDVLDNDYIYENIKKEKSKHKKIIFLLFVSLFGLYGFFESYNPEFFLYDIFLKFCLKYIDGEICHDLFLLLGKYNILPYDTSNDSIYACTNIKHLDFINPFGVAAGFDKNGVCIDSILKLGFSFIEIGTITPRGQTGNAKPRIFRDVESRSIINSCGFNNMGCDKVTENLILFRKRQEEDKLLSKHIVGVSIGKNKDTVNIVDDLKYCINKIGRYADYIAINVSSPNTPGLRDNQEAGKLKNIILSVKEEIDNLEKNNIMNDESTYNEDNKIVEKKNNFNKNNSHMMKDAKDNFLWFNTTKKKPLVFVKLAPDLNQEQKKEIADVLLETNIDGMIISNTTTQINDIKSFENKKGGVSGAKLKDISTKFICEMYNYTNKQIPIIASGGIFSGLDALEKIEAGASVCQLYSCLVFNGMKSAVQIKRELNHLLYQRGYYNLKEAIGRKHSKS

`CCN(CC)c1ccc(N2CC=CC34O[C@@H]5/C=C\CCCOC(=O)C5[C@H]3C(=O)N(C(C)CO)[C@@H]4C2=O)cc1` (stereo not given in full): the z-score in [1] was 0.838; in [2] it was -0.536; in [3] it was 1.43; in test [4] it was 1.67; in [5], 0.403; in test [6], 0.8. The z-score in test [7] is 0.744 (inactive); in [8], -0.441; in test [9], 0.135; in [10], 0.0032 (inactive); in [11], 0.242; in [12], -0.566 (inactive). Further, the z-score in test [13] is 0.516 (inactive); in test [15] it was -0.14 (inactive); in test [16] it was -0.355 (inactive); in test [17] it was 1.9 (inactive); in test [18], 1.92 (inactive); in test [19], 0.778. Also, the figures for the composite z-score in [14] and in test [20] were -2.25 (inactive) and 0.115, respectively.
With `O=C1N(CCS(=O)(=O)c2ccccc2)c2ccccc2[C@H]2OC(c3ccc(OCCCO)cc3)=N[C@@]12Cc1ccccc1`, the z-score was -0.386 in test [1]; 0.726 in [2]; -0.763 in test [3]; -2.18 in test [4]; -2.65 in test [5]; -0.654 in test [6]. For the same molecule, the z-score in test [7] was 0.777 (inactive); in test [8] it was -1.19; in test [9] it was -2.19; in test [10], -1.02 (inactive); in test [11] it was 0.676; in test [12], -0.148 (inactive). Also, the z-score in test [13] is -2.38 (inactive); in [15], 0.755 (inactive); in test [16], 2.01 (inactive); in [17] it was 2.46 (inactive); in test [18], 1.13 (inactive); in [19] it was -1.96. Also, the composite z-score is -0.0331 (inactive) in [14] and 0.211 in test [20].
In the case of `C=CCNC(=O)[C@@H]1[C@H]2C(=O)O[C@H](c3ccccc3)[C@H](c3ccccc3)N2[C@H](c2ccc(OCCO)cc2)[C@@]12C(=O)N(C(=O)OCCOC)c1ccc(C#Cc3ccc(OC)cc3)cc12`, the z-score in test [1] is -0.528; in test [2], 0.786; in test [3], -0.834; in test [4] it was -0.845; in test [5] it was -1.32; in [6], -0.638. For the same molecule, the z-score in test [7] is 0.8 (inactive); in [8], -0.813; in test [9] it was -0.82; in test [10] it was 0.927 (inactive); in test [11], -0.0068; in test [12], 1.21 (inactive). Besides, the z-score in [13] is 0.279 (inactive); in test [15] it was 2.08 (inactive); in test [16] it was 2.57 (inactive); in [17], -0.709 (inactive); in test [18], -0.73 (inactive); in [19] it was 0.725. Moreover, the values for the composite z-score in [14] and in test [20] were -0.0464 (inactive) and 0.102, respectively.
For the molecule `CC(C)C(CO)N1C(=O)[C@@H]2[C@H]3C(=O)OCC=C[C@H]3OC23C=CCN(c2ccc(Cl)cc2)C(=O)[C@@H]13` (stereo not given in full), the z-score is -0.713 in [1]; 0.556 in [2]; 0.813 in test [3]; 1.04 in test [4]; -0.356 in [5]; 0.465 in test [6]. The z-score in [7] is 0.959 (inactive); in test [8], -0.212; in [9], 0.497; in test [10], 0.504 (inactive); in [11], -0.0883; in test [12], 0.646 (inactive). The z-score is 0.679 (inactive) in [13]; -1.13 (inactive) in test [15]; 1.48 (inactive) in [16]; 0.969 (inactive) in test [17]; 0.646 (inactive) in [18]; 1.08 in test [19]. Moreover, the composite z-score was 1.13 (inactive) in test [14] and -0.21 in [20].
For the molecule `CCCC=C(CCC)[C@@H](NC(=O)c1cccs1)c1ccc(C(=O)OC)cc1`, the z-score in [1] is 0.126; in [2] it was -0.302; in [3] it was -0.125; in test [4] it was 0.388; in [5] it was 0.45; in test [6] it was -0.115. The z-score is -0.0911 (inactive) in test [7]; 0.973 in test [8]; -0.997 in [9]; 0.902 (inactive) in test [10]; 0.756 in [11]; 1.07 (inactive) in test [12]. The z-score in [13] was 0.645 (inactive); in test [15], -0.94 (inactive); in test [16], -0.27 (inactive); in [17] it was 0.204 (inactive); in test [18], -0.814 (inactive); in [19], 0.429. For the same molecule, the composite z-score in [14] is 0.519 (inactive); in [20], -0.031.
For the molecule `[N-]=[N+]=Nc1ccccc1[C@H]1OC(c2ccc(OCCCO)cc2)=N[C@@]1(Cc1ccccc1)C(=O)NCCN1CCOCC1`, the z-score in test [1] is -0.449; in test [2], 0.91; in test [3], -1.21; in test [4], -2; in [5], -3.41; in [6], 2.36. For the same molecule, the z-score in test [7] is 1.83 (inactive); in test [8], -1.06; in [9], -0.638; in test [10] it was -2 (inactive); in test [11], -0.564; in test [12] it was -2.44 (inactive). In addition, the z-score in [13] was -1.5 (inactive); in [15], 0.314 (inactive); in test [16] it was 0.964 (inactive); in [17] it was 2.03 (inactive); in test [18], 0.627 (inactive); in test [19], -1.74. The figures for the composite z-score in test [14] and in [20] were 0.73 (inactive) and 0.643, respectively.
Turning to `CCOC(=O)C1=CC[C@@H](c2ccccc2F)N(S(=O)(=O)c2ccc(C)cc2)[C@H]1c1ccccc1`, the z-score is -0.982 in test [1]; -0.815 in test [2]; -0.244 in test [3]; -1.47 in test [4]; -0.413 in test [5]; 2.25 in test [6]. For the same molecule, the z-score in test [7] is -1.35 (inactive); in [8] it was -0.0368; in test [9], -1.24; in test [10], 2.12 (inactive); in test [11] it was 0.325; in [12] it was 0.837 (inactive). Moreover, the z-score was -0.0773 (inactive) in test [13]; 0.698 (inactive) in [15]; 0.262 (inactive) in test [16]; -0.308 (inactive) in test [17]; -0.35 (inactive) in test [18]; -0.781 in test [19]. The composite z-score in test [14] is -0.496 (inactive); in [20], -0.195.
In the case of `CCCC=C(CCC)[C@@H](NS(=O)(=O)c1ccc(C(F)(F)F)cc1)c1ccccc1`, the z-score is -0.511 in test [1]; -0.217 in [2]; -0.832 in test [3]; -0.266 in test [4]; -1.86 in [5]; -4.98 in test [6]. The z-score in test [7] was -0.61 (inactive); in test [8], -0.519; in test [9], -1.51; in test [10], 0.221 (inactive); in test [11], 0.281; in [12], 1.55 (inactive). The z-score in test [13] was -0.489 (inactive); in [15] it was 1.03 (inactive); in test [16], 1.84 (inactive); in [17] it was -0.763 (inactive); in [18], -0.197 (inactive); in [19] it was -0.683. Also, the composite z-score was 0.348 (inactive) in test [14] and -0.206 in [20].
Consider `O=C1OCCC=C[C@H]2OC34C=CCN(c5ccc6ccccc6c5)C(=O)[C@H]3N(CCCO)C(=O)[C@@H]4C12` (stereo not given in full), for which the z-score in test [1] was 0.167; in test [2] it was 1.41; in test [3], -0.16; in test [4], 0.441; in [5] it was -0.556; in [6], -0.458. Moreover, the z-score in test [7] is 0.241 (inactive); in test [8] it was -0.0315; in test [9] it was -0.89; in test [10] it was -0.391 (inactive); in test [11], -0.0412; in test [12], -0.129 (inactive). For the same molecule, the z-score is -0.284 (inactive) in test [13]; -0.385 (inactive) in test [15]; 0.393 (inactive) in [16]; -0.127 (inactive) in test [17]; -0.611 (inactive) in test [18]; -0.496 in test [19]. Further, the composite z-score in [14] is -0.286 (inactive); in [20], 0.158.

Values taken from PubChem BioAssay.
